The list is not random: actives were taken first. Their share in the collection is about 11%.
HEK293 tox: cytotoxic compounds in HEK 293 cells | HEK 293 viability, ATP luminescence (CellTiter-Glo), 48-72 h | Potency, µM (top dose mostly 115 µM), inactives show at the highest dose activity change, negative = cytotoxicity, hits mostly inhibitors | 94,000 tested, 6.6% active; further: on the % scale 0 is the no-effect control and ±100 the full control effect; nearly all actives have a fitted effect of over 60% in size
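qHTS cytotoxicity; HEK 293, 250 cells/well; compound pinned; 48 or 72 hr, 37 degree Celsius, 5% CO2, 95% humidity; CellTiter-Glo, 10 min RT; luminescence (ATP).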
NIH3T3 tox: NIH 3T3 cell cytotoxicity | NIH 3T3 viability, CellTiter-Glo ATP luminescence, 48-72 h | Potency, µM (doses to about 96.7 µM), for inactives: at the highest dose activity change, negative = cytotoxicity, actives largely listed as inhibitors | 94,000 tested, 4.3% active | AID 1345082; further: on the % scale 0 is the no-effect control and ±100 the full control effect; nearly all actives have a fitted effect of over 55% in size
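Cytotoxicity is measured as loss of cellular ATP: NIH 3T3 cells (400/well) are exposed to compound for 48 or 72 hr at 37 °C, then CellTiter-Glo luminescence is imaged after 10 min at room temperature.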
NPR1 antag: blocks ANP-stimulated signaling of human Npr1 receptor | P16066 | HEK293 hNpr1 GloSensor cGMP, ANP-stimulated luminescence | Potency, µM (titrated, usually from 46.3 µM), for inactives: top-dose activity change, negative = inhibition, usual class: inhibitors | 76,000 tested, 1.6% active; calls by dose curve; further: on the % scale 0 is the no-effect control and ±100 the full control effect; nearly all actives have a fitted effect of over 60% in size
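Compound pre-incubated 30 min at room temperature on GloSensor-loaded HEK293 cells stably carrying hNpr1 and the pGS-40F cGMP biosensor. Stimulation uses hNppA at 0.1 nM final; luminescence is taken at baseline and 20 min post-agonist.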
FLuc inh: blocks purified firefly luciferase enzyme activity; P08659; purified P. pyralis luciferase, luminescence, biochemical; Potency, µM (doses to about 115 µM), usual class: inhibitors; 76,000 tested, 2.5% active; AID 1347043; further: on the % scale 0 is the no-effect control and ±100 the full control effect; nearly all actives have a fitted effect of over 65% in size
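Inhibitors were tested against purified firefly luciferase in a biochemical, low-substrate format (both substrates at 10uM) and luminescence measured with a CCD imager.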
NPR1 antag cnf: hNpr1 antagonism, confirmation assay | HEK293 hNpr1 cGMP GloSensor luminescence, ANP-stimulated | shares compounds with NPR1 antag | Potency, µM (top dose mostly 57.6 µM), for inactives: at the top dose activity change, negative = inhibition, most hits filed as inhibitors | 1,400 tested, 76% active; calls by dose curve; further: nearly all actives have a fitted effect of over 70% in size
NPR2 antag: selectivity test of Npr1 antagonists against human Npr2 | shares compounds with NPR1 antag | HEK293 hNpr2 GloSensor cGMP luminescence, CNP-stimulated | Potency, µM (highest dose often 57.6 µM), without a hit: at the highest dose activity change, negative = inhibition, most hits filed as inhibitors | 1,400 tested, 67% active; calls by dose curve; further: nearly all actives have a fitted effect of over 70% in size
FLuc counter: counter-screen for Npr1 antagonists: firefly luciferase inhibitors; shares compounds with NPR1 antag; purified FLuc enzyme, luminescence, Km substrate; Potency, µM (top dose mostly 57.6 µM), without a hit: at the highest dose activity change, negative = inhibition, most hits filed as inhibitors; 1,400 tested, 0.7% active; further: 0% is about no effect
GloSensor ctrl: reduces cGMP signal in GloSensor control cells; shares compounds with NPR1 antag; 1,400 tested, 69% active; Potency, µM (doses to about 57.6 µM), for inactives: at the top dose activity change, negative = inhibition, hits mostly inhibitors; HEK293 GloSensor cGMP, SNP-stimulated, luminescence; calls by dose curve; further: on the % scale 0 is the no-effect control and ±100 the full control effect; nearly all actives have a fitted effect of over 70% in size
Active calls of the source: *; i = inactive; u = inconclusive; x = no result given; ! = not active in a repeat; [ ] = remark or other dose. Unless noted, the call rests on the fitted dose curve; in most records, active means well fitted curve in the direction sought with a large enough effect; inconclusive means small, poorly fitted or top-dose-only effect, or another doubt; inactive means no such curve, though single readings can be large; an effect the other way counts as inactive or inconclusive. Potency means the concentration at half of the fitted maximal effect.

SMILES | HEK293 tox | NIH3T3 tox | NPR1 antag | FLuc inh | NPR1 antag cnf | NPR2 antag | FLuc counter | GloSensor ctrl
COc1cccc(-c2ccc(CN3CCCC(c4nc5ccc(C)cc5c(=O)[nH]4)C3)cc2)c1 (stereo not drawn) | 25.1µM* | 28.2µM*! | 11.2µM* | i | 17.2µM* | 21.7µM* | -3.4% | 17.2µM*
COc1ccc(CN2C[C@H]3CN(Cc4ccc5c(c4)OCCO5)CCN3C2=O)cc1 | u | u | 10µM* | i | 14µM* | 15.7µM* | -14.1%[86.2 µM] | 14µM*
CC(C)N1C(=O)C2(CCCC2)C1C(=O)NCC1CCCCC1 (stereo not drawn) | -19.5% | -13.3% | -2.4% | i | x | x | x | x
CCCc1ccc2oc(C(=O)N(CC)Cc3ccncc3)c(C)c2c1 | 25.1µM* | u | 12.6µM* | i | 19.3µM* | 19.3µM* | -12.9% | 17.2µM*
COc1ccc(-c2cc(N3CCCN(C(=O)c4cccc(Br)c4)CC3)n[nH]2)cc1 | u | u | u | i | u | 13.7µM* | -8.6% | -21.5%
Cc1ccc(-c2cn[nH]c2C2CCCN(C(=O)CCCn3cnnn3)C2)cc1 (stereo not drawn) | -19.0% | u | 1.2% | i | x | x | x | x
CC1=NS(=O)(=O)N(C)C=C1C(=O)OCc1nc(-c2ccccc2F)no1 | -4.1% | -14.3% | u | i | u | u | -2.4% | u
O=[S+]([O-])(c1cccs1)N1CCC2(CC(c3cccnc3)=NO2)C1 (stereo not drawn) | -7.1% | 0.9% | x | x | x | x | x | x
FC(F)(F)C1CN(c2ccnc3ccc(Cl)cc23)CCO1 (stereo not drawn) | 39.8µM* | u | 11.2µM* | i | 21.7µM* | 21.7µM* | 0.4% | 21.7µM*
O=C(CN1C(=O)CNC1=O)NCCc1noc(C2CCCC2)n1 | -14.7% | 1.2% | 2.3% | i | x | x | x | x
COCCNC(=O)N1CCN(c2cnccn2)CC(C(=O)O)C1 (stereo not drawn) | 1.5% | 3.1% | 4.7% | i | x | x | x | x
COc1cccc(S(=O)(=O)N2CCC(n3cnnc3C(C)C)CC2)c1 | -26.6% | u | u | i | u | u | -1.7% | u
COc1ccc(NC(=O)N2CC(c3nnc(-c4ccncc4)o3)C3(CCOCC3)C2)c(C)c1 (stereo not drawn) | i | i | -3.8% | i | x | x | x | x
O=C(Cc1c[nH]c2ncc(-c3ccccc3Oc3ccccc3)cc12)N1CCOCC1 | 50.1µM* | u | 14.1µM* | i | 12.5µM* | 22.2µM* | -1.6%[86.2 µM] | 12.5µM*
O=C(O)c1cn2ccnc(-c3ccccc3)c2n1 | 8.6% | -23.0% | 2.0% | i | x | x | x | x
O=C1NCCCCCN(C(=O)CCC2CCCC2)[C@H]2CCCC[C@@H]12 | -23.9% | u | 0.0% | i | x | x | x | x
CC(C)CC(=O)N1CCC2(CC1)CN(c1ccccc1)C2=O | -5.7% | -1.5% | 4.2% | i | x | x | x | x
COc1ccc(-c2noc(CC3CCN(C(=O)COc4ccc(C)cc4)CC3)n2)cc1 | u | u | 6.31µM* | i | 7.69µM* | 8.62µM* | -12.5% | 8.62µM*
Cc1cc(=O)n(CC(=O)Nc2ccc(Br)cc2F)c(N2CCc3ccccc3C2)n1 | u | u | u | i | -29.0% | u | 0.4% | -16.0%
COCCC(=O)N[C@@H]1CN(Cc2ccccc2)C[C@H]1CN(C)C | -13.2% | -13.0% | -0.7% | i | x | x | x | x
Cc1ccc(C(=O)N2CCN(c3cc(-c4ccc(Cl)cc4)[nH]n3)CC2)cc1F | u | u | 17.8µM* | i | 27.3µM* | 21.7µM* | 0.7% | 24.3µM*
COC(=O)[C@@H]1Cc2ncn(Cc3ccc(Cl)cc3)c2CN1C(=O)c1cccs1 | -10.2%[172 µM] | u | -21.7%[70.6 µM] | i | -22.0%[86.2 µM] | -24.3%[86.2 µM] | 2.3%[86.2 µM] | 4.9%[86.2 µM]
CCCc1cc(C(=O)N2CCC(=O)N(Cc3ccccc3)C(CC)C2)ccn1 (stereo not drawn) | u | u | 11.2µM* | i | 9.68µM* | 12.2µM* | -1.6% | 10.9µM*
O=C(Nc1ccc2nnc(-c3ccc(C(=O)N4CCCCC4)cc3)n2c1)C1CCC1 | u | -25.7% | -6.2% | i | x | x | x | x
COc1ccc(-c2cc(N3CCN(C(=O)c4ccc(OC)cc4OC)CC3)n[nH]2)cc1 | u | u | u | i | 27.3µM* | 21.7µM* | -1.4% | 21.7µM*
SMILES | HEK293 tox | NIH3T3 tox | NPR1 antag | FLuc inh | NPR1 antag cnf | NPR2 antag | FLuc counter | GloSensor ctrl
COc1ccc(-c2noc(CC3CCN(C(=O)c4ccc5c(c4)OCO5)CC3)n2)cc1 | u | u | 2.82µM* | i | 5.44µM* | 6.11µM* | 1.3% | 4.85µM*
COC(=O)CNC(=O)c1cc(-c2cnccc2Cl)c2cccn2n1 | 1.7% | -24.8% | x | x | x | x | x | x
COc1ccc(OCC(=O)N2CCC(Cc3nc(-c4ccc(OC)cc4)no3)CC2)cc1 | 12.6µM* | 14.1µM* | 10µM* | i | 10.9µM* | 13.7µM* | -1.7% | 12.2µM*
O=C1CO[C@H]2CCN(Cc3ccccc3F)CC[C@@H]2N1c1ccccc1 | u | -24.7%[138 µM] | -26.3%[70.6 µM] | i | x | x | x | x
CN1CC(C(=O)NCc2ccc(Cl)cc2)NC1=O (stereo not drawn) | i | -13.6%[138 µM] | x | x | x | x | x | x
COc1ccc(-c2cnc3[nH]cc(CC(=O)N4CCNC(=O)C4)c3c2)cc1 | -11.1%[172 µM] | u | -15.4%[70.6 µM] | i | x | x | x | x
Cc1nn(C)c(C)c1CCC(=O)N1CC[C@](C)(O)[C@@H](O)C1 | -0.6% | -3.9% | 4.7% | i | x | x | x | x
N#Cc1ccc(CN2CCC(C3CCNC3)CC2)cc1 (stereo not drawn) | u | u | 0.2% | i | x | x | x | x
COc1ccc(CN2CCN3C(=O)N(Cc4ccc(OC)cc4)C[C@H]3C2)cc1 | u | u | 14.1µM* | i | 12.5µM* | 17.7µM* | -15.2%[86.2 µM] | 14µM*
COc1ccc(C(=O)N2CCN(c3cc(-c4ccc(F)cc4)[nH]n3)CC2)cc1 | u | u | u | i | 21.7µM* | 24.3µM* | 2.5% | 27.3µM*
COc1cc(Cl)ccc1C(=O)N1CCN(c2cc(-c3cccs3)[nH]n2)CC1 | 25.1µM* | u | 11.2µM* | i | 19.3µM* | 19.3µM* | 1.9% | 17.2µM*
